{"source": "PubChem BioAssay (Tox21)", "note": "Unmarked numbers belong to inactive results. The source made the active and inactive calls. Calls come from the whole dose curve. % is set by controls: 0 for no effect and ±100 for the full control effect; potency is the fitted concentration of half-maximal effect."}
{"target": "Gonadotropin-releasing hormone receptor (Homo sapiens) (UniProt P30968)", "sequence (P30968 whole entry, looked up)": "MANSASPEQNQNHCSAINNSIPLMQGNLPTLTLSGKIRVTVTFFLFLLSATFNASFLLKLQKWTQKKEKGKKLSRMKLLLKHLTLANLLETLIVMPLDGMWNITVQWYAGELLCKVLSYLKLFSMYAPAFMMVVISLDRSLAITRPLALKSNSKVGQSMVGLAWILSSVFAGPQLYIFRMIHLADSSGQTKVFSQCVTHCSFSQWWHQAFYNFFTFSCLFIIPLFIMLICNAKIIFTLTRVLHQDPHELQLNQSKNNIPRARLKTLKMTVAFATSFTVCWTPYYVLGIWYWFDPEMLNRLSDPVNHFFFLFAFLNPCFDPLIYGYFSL", "test": "Human gonadotropin-releasing hormone receptor (GnRHR) small molecule agonists, calcium flux assay in GnRHR-HEK293 cells (AID 1920063); note: nearly all actives have a fitted effect of over 35% in size", "details": "calcium flux fluorescence, agonist mode; series mostly up to 57.6 µM; activity change: at the top concentration", "description": "National Center for Advancing Translational Sciences [NCATS]\nDivision of Preclinical Innovation [DPI]\nU.S. Environmental Protection Agency [EPA]\nNational Institutes of Environmental Health Sciences [NIEHS]\nNational Toxicology Program [NTP]\nU.S. Food and Drug Administration [FDA]\nGonadotropin-releasing hormone receptor (GnRHR) is a G-protein-coupled receptor (GPCR) and acts (through phospholipase C) to increase intracellular inositol trisphosphate and then release intracellular calcium stores. Cell-based GnRHR-Hek293 calcium influx assay is using HEK293 cells that have been genetically engineered to express the human GnRHR, which activity can be measured by calcium signaling. A compound/drug can activate (agonist) GnRHR that can be monitored by levels of intracellular calcium.\nGnRHR-HEK293 cells developed by Codex Corp contain human GnRHR reporter gene, which was stably integrated into HEK 293 cells. The compound activation can be detected by fluorescence intensity via calcium flux assay. This cell line has been used to screen the Tox21 10K compound library to identify GnRHR agonists.\nGnRHR-Hek293 cells were dispensed at 1500cells/4uL/well in 1536-well black wall/clear bottom plates using a multidrop dispenser. After the assay plates were incubated at a 37 C/5% CO2 incubator for 18 hours, 4 uL of Calcium Dye Solution was added to each well. The plates were incubated at 37 C for 1 hour. For agonist mode, 23 nL of compounds dissolved in DMSO, positive controls or DMSO only was transferred to the assay plate by a pin tool station. The fluorescence intensity in the plates was measured using FDSS 7000EX kinetic plate reader with a filter set of Ex/Em=480/540 for 3 min at 1 sec intervals. Each test compound was measured at 15 concentrations and in triplicates."}
{"smiles": "Cc1oc2c(NC(=O)c3c(Cl)cccc3Cl)cccc2c1C(C)(C)O", "activity change": "-0.787%"}
{"smiles": "CCOc1ccc2nc3cc(N)ccc3c(N)c2c1", "activity change": "0.213% [at 26.4 µM, hits give high values]"}
{"smiles": "CC1=C(C=O)C(C)(C)CCC1", "activity change": "-0.195%"}
{"smiles": "CNC(=S)NN", "activity change": "-0.481%"}
{"smiles": "O=C(/C=C/c1ccc(O)c(O)c1)O[C@@H]1C[C@@](OC(=O)/C=C/c2ccc(O)c(O)c2)(C(=O)O)C[C@@H](O)[C@@H]1O", "activity change": "-0.171% [at 26.4 µM, hits give high values]"}
{"smiles": "N=C(N)N1CCc2ccccc2C1", "activity change": "0.504% [at 5.22 µM, hits give high values]"}
{"smiles": "CCCNC(C)(C)COC(=O)c1ccccc1", "activity change": "-0.672% [at 26.4 µM, hits give high values]"}
{"smiles": "CCCC1C(CC)=CC(CC)=CN1c1ccccc1", "note": "(stereo not given)", "activity change": "-0.0372%"}
{"smiles": "CC[C@H](C)C(=O)O[C@H]1C[C@H](O)C=C2C=C[C@H](C)[C@H](CC[C@@H](O)C[C@@H](O)CC(=O)O)[C@H]21", "activity change": "-0.453%"}
{"smiles": "CCOC(=O)C(F)(F)F", "activity change": "-0.182%"}
{"smiles": "c1cnc(N2CCN(Cc3ccc4c(c3)OCO4)CC2)nc1", "activity change": "-1.34% [at 26.4 µM, hits give high values]"}
{"smiles": "O=C(O)CCSSCCC(=O)O", "activity change": "-0.342%"}
{"smiles": "CCCC(=O)O[C@]1(C(=O)CCl)[C@@H](C)C[C@H]2[C@@H]3CCC4=CC(=O)C=C[C@]4(C)[C@@]3(F)C(=O)C[C@@]21C", "activity change": "1.96% [at 26.4 µM, hits give high values]"}
{"smiles": "CC(C)C(C)C", "activity change": "0.674%"}
{"smiles": "Cc1ccc2nc(-c3ccc(N)cc3)sc2c1S(=O)(=O)O", "activity change": "0.0425% [at 26.4 µM, hits give high values]"}
{"smiles": "CCOC(=O)C(C)Oc1ccc(Oc2nc3ccc(Cl)cc3o2)cc1", "note": "(stereo not given)", "activity change": "-0.16%"}
{"smiles": "CC(C)C(OC(=O)c1ccccc1)C(C)(C)COC(=O)c1ccccc1", "note": "(stereo not given)", "activity change": "-0.463%"}
{"smiles": "O=[N+]([O-])C1(Br)COCOC1", "Potency": "38.9 µM (active)"}
{"smiles": "Cc1ccc(O)c(C(C)(C)C)c1", "activity change": "-0.362%"}
{"smiles": "COc1cc2ncnc(Nc3ccc(F)c(Cl)c3)c2cc1OCCCN1CCOCC1", "activity change": "0.726% [at 26.4 µM, hits give high values]"}
{"smiles": "O=C(O)CCn1c2c(c3ccccc31)C[C@H](NS(=O)(=O)c1ccc(F)cc1)CC2", "activity change": "0.0042% [at 26.4 µM, hits give high values]"}
{"smiles": "C=CC(=O)OCCn1c(=O)n(CCOC(=O)C=C)c(=O)n(CCOC(=O)C=C)c1=O", "activity change": "0.37%"}
{"smiles": "CCCCC/C(=C\\c1ccccc1)CO", "activity change": "11.5%"}
{"smiles": "O=C(O)CC(=O)C(=O)O", "activity change": "-1.89%"}
{"smiles": "C=CC(=O)Nc1cc2c(Nc3ccc(F)c(Cl)c3)ncnc2cc1OCCCN1CCOCC1", "activity change": "0.502% [at 26.4 µM, hits give high values]"}
{"smiles": "O=[N+]([O-])c1cc(C2CCCCC2)c(O)c([N+](=O)[O-])c1", "Potency": "38.8 µM (active)"}
{"smiles": "CC(C)=CCOc1ccc(/C=C/C(=O)c2ccc(OCC=C(C)C)cc2OCC(=O)O)cc1", "activity change": "-0.316% [at 26.4 µM, hits give high values]"}
{"smiles": "O=C(NOCC1CC1)c1ccc(F)c(F)c1Nc1ccc(I)cc1Cl", "activity change": "2.79% [at 26.4 µM, hits give high values]"}
{"smiles": "CC(C)N(c1ccccc1)C(C)C", "activity change": "-0.549%"}
{"smiles": "Cn1cnc2c(=O)[nH]c(N)nc21", "activity change": "-0.451%"}
{"smiles": "O=C1[C@@H]2[C@H]3CC[C@H](C3)[C@@H]2C(=O)N1CCCCN1CCN(c2ncccn2)CC1", "activity change": "0.683% [at 26.4 µM, hits give high values]"}
{"smiles": "C=CCOc1ccccc1OCC(O)CNC(C)C", "note": "(stereo not given)", "activity change": "5.19% [at 26.4 µM, hits give high values]"}
{"smiles": "COC(=O)C1=C(C)NC(C)=C(C(=O)OC(C)C)C1c1cccc2nonc12", "note": "(stereo not given)", "activity change": "-0.849% [at 26.4 µM, hits give high values]"}
{"smiles": "O=C(Oc1ccccc1)c1cccc(C(=O)Oc2ccccc2)c1", "activity change": "3.25%"}
{"smiles": "CCN1CCOCC1", "activity change": "1.21%"}
{"smiles": "C=C(C)C(=O)OCCCCCCCCCC", "activity change": "-2.17%"}
{"smiles": "CNCCCC1c2ccccc2C=Cc2ccccc21", "activity change": "9.5% [at 26.4 µM, hits give high values]"}
{"smiles": "CC(C)CCCCCCOC(=O)C1CCCCC1C(=O)OCCCCCCC(C)C", "note": "(stereo not given)", "activity change": "2.67%"}
{"smiles": "C=CC(=O)OCC(C)OCC(C)OCC(C)OC(=O)C=C", "note": "(stereo not given)", "activity change": "1.44%"}
{"smiles": "OC(C#CCN1CCCC1)(c1ccccc1)c1ccccc1", "activity change": "6.62% [at 26.4 µM, hits give high values]"}
